Data published in PubChem BioAssay (NCI).
About 83,000 compounds went through this panel and 20% of them were active in at least one assay; those are over-represented in the sample as a whole.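 Single-concentration screen, 48 h exposure, 96-well plates. Endpoint: percent growth. Below 10 = active.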 The source made the active and inactive calls.

Tested on: MCF7 breast
Assay: NCI-60 one-dose screen, 48 h (100 = growth as untreated, 0 = no growth, -100 = all killed)
Details: 10 µM

Compound	growth
C=C1C(=O)O[C@H]2[C@H]1CC/C(COC(=O)/C=C\C(=O)O)=C\CC[C@@]1(C)O[C@@H]21	94.3% (inactive)
CCCCC1CCc2cccc3c(SCC(=O)N(C)c4ccc(Cl)cc4)cc[n+]1c23 (centres undefined)	99.1% (inactive)
O=C(c1nc2ccccc2[nH]1)C1C(c2cccc([N+](=O)[O-])c2)C2CC3CCCCC3N2[C@@]12C(=O)Nc1cc(Cl)ccc12 (some centres undefined)	16.3% (inactive)
O=C1/C(=C/c2ccc(O)cc2)COc2ccc(O)cc21	51.6% (inactive)
O=C1/C(=C/c2ccc(O)cc2)COc2ccc(O)c(O)c21	13.8% (inactive)
COc1cc2nc(NC3CCCC3)nc(NC3CCN(C(C)C)CC3)c2cc1OC	39.8% (inactive)
Cc1ccccc1CNC(=O)C1CN(c2ccc(Cl)cc2)N(c2ccc(Cl)cc2)C1=O (centres undefined)	74.1% (inactive)
COc1cc(C2CC(c3ccc(Nc4nc(NCCO)nc(N5CCOCC5)n4)cc3)=NN2c2cc(Cl)cc(Cl)c2)cc(OC)c1OC (centres undefined)	15.3% (inactive)
O=C(c1nc2ccccc2[nH]1)C1C(c2ccc([N+](=O)[O-])cc2)C2CC3CCCCC3N2[C@@]12C(=O)Nc1cc(Cl)ccc12 (some centres undefined)	7.25% (active)
O=C(Cn1cc(COc2ncnc3c2cnn3-c2ccccc2)nn1)Nc1cccc2ccccc12	85% (inactive)
CN1C(=O)N(C)C2Nn3c(s/c(=C\c4ccc(Cl)cc4Cl)c3=O)=NC21 (centres undefined)	45.4% (inactive)
O=Cc1cc2ccccc2nc1Nc1nccs1	13.2% (inactive)
O=C1/C(=C/c2cccc(O)c2)COc2ccc(O)cc21	14% (inactive)
COc1cc2nc(NC3CCC3)nc(NC3CCN(C(C)C)CC3)c2cc1OC	29.5% (inactive)
O=C(c1nc2ccccc2[nH]1)C1[C@@H](c2cccc(O)c2)C2CC3CCCCC3N2[C@@]12C(=O)Nc1cc(Cl)ccc12 (some centres undefined)	18.9% (inactive)
CCN1C(=O)N(c2ccccc2)C2NN=c3s/c(=C4\C(=O)N(C(C)C)c5ccccc54)c(=O)n3C21 (centres undefined)	20.6% (inactive)
Cc1sc2ncn(CC(=O)Nc3ccc(S(N)(=O)=O)cc3)c(=O)c2c1C	101% (inactive)
COC(=O)c1c2c(c(C)[n+]([O-])c1C)C(=O)C(NCc1ccc(F)c(F)c1)=CC2=O	-43.3% (active)
CNCCNc1nc2ccccc2c2c(=O)c3cccc(OC)c3sc12	-67.5% (active)
CNCCNc1nc2ccccc2c2c(=O)c3cccc(C)c3sc12	-66.1% (active)

Compound	growth
COc1cc(/C=C2\Oc3cc(OCCCN4CCCC4)ccc3C2=O)cc(OC)c1	4.85% (active)
COC(=O)[C@H](NC(=O)C1(C)CCC[C@]2(C)[C@H]3C[C@H]4C(C(C)C)=C[C@]3(CC[C@@H]12)[C@@H]1C(=O)CCC(=O)[C@@H]14)C(C)C (some centres undefined)	98.2% (inactive)
COc1cc(/C=C2\CN(C)C/C(=C\c3cc(CN4CCCCC4)c(O)c(OC)c3)C2=O)cc(CN2CCCCC2)c1O	11.7% (inactive)
O=S(=O)(Nc1ncccn1)c1ccc(NC2Nc3nc4ccccc4nc3S2)cc1 (centres undefined)	98.8% (inactive)
O=C1CCC(N2C(=O)c3cccc(NCCCCCCOc4ccc(Nc5nccc(Nc6ccccc6)n5)cc4)c3C2=O)C(=O)N1 (centres undefined)	66.8% (inactive)
Cc1c(-c2csc(-n3nc(C(F)(F)F)cc3C(F)(F)F)n2)no[n+]1[O-]	85.1% (inactive)
O=C(NCc1ccccc1)C1CN(c2ccc(Cl)cc2)N(c2ccc(Cl)cc2)C1=O (centres undefined)	49.8% (inactive)
c1ccc2c(c1)oc1cc3sccc3nc12	99.8% (inactive)
CCCCC1COc2cccc3c2N1C=C/C3=C\C(=O)N(C)c1ccccc1 (centres undefined)	66.7% (inactive)
COc1cc(/C=C/C(=O)c2ccc(Nc3nc(NCCO)nc(N4CCOCC4)n3)cc2)cc(OC)c1OC	3.22% (active)
Cc1cccc2c(=O)c3c(sc12)c(NCCCNCCO)nc1ccccc13	-61% (active)
COc1cc(/C=C2\CN(C)C/C(=C\c3cc(CN4CCCC4)c(O)c(OC)c3)C2=O)cc(CN2CCCC2)c1O	26.3% (inactive)
O=C(/C=C/c1ccc(C(F)(F)F)cc1)c1ccc(Nc2nc(NCCO)nc(N3CCOCC3)n2)cc1	3.91% (active)
NCCOc1ccccc1/C=C1\c2ccccc2-c2ccc([N+](=O)[O-])cc21	-60.9% (active)
O=C(/C=C/c1ccc(F)cc1)c1ccc(Nc2nc(NCCO)nc(Nc3ccc(Cl)cc3)n2)cc1	4.3% (active)
O=c1oc2ccc(Br)cc2c(=O)n1-c1ccc(Br)cc1F	0.224% (active)
NCCNc1nc2ccccc2c2c(=O)c3cc(F)cc(Cl)c3sc12	-91.6% (active)
CCCN1CCN(c2ccc3nc(-c4ccc5nc(-c6cc(OC)ccc6OC)[nH]c5c4)[nH]c3c2)CC1	-63.3% (active)
Cc1ccc(C2CC(c3ccc(Nc4nc(NCCO)nc(Nc5ccc(Cl)cc5)n4)cc3)=NN2c2cc(Cl)cc(Cl)c2)cc1 (centres undefined)	88.2% (inactive)
